Compound activity (PubChem)
Hits are enriched below; roughly 2.3% of the tested compounds scored in any of these assays.
TRPV1 ag: HTS Assay for Compounds that Act as Agonists of the Vanilloid Receptor 1; Transient receptor potential cation channel subfamily V member 1 (Homo sapiens), Q8NER1; TRPV1-expressing cells, Fluo-8 calcium influx, agonist mode; activation, % at 8.33 µM; actives 0.19% (n = 320,000); AID 540275, 2011; in the data active means activation above about 80%; inconclusive means between about 30% and that limit; further: 0% is about no effect
Target sequence (Q8NER1 whole entry, looked up): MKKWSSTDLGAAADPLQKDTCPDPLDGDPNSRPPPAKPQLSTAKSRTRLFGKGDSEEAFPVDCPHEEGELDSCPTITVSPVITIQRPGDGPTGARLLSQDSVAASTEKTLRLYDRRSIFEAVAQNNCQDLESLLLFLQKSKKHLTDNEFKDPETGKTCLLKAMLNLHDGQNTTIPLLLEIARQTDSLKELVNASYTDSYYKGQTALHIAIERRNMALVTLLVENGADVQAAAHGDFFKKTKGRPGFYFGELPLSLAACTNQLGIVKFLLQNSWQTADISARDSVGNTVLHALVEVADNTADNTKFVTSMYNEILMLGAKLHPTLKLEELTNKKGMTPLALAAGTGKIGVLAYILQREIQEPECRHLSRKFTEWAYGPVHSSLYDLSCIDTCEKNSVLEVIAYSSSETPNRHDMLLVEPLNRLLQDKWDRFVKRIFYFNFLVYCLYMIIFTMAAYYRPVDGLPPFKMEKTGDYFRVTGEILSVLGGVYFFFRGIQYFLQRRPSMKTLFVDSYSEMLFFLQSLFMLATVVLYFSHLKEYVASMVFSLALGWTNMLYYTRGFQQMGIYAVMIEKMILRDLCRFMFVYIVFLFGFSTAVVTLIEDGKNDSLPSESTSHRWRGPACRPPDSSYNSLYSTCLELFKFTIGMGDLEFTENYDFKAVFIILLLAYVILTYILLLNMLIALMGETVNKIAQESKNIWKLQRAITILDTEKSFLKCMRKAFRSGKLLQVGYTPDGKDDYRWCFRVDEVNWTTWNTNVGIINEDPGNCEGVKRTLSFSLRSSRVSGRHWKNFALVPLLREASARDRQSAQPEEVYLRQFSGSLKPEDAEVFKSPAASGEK
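Fluo-8 calcium influx in TRPV1-expressing cells, kinetic read (ex 480/em 520 nm). Compound added and read 3 min for agonist activity, followed by capsaicin at EC20 final and 2 min further read for enhancement.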
ELG1 repair inh: qHTS screen for small molecules that inhibit ELG1-dependent DNA repair in human embryonic kidney (HEK293T) cells expressing luciferase-tagged ELG1. Potency, µM (titrated, usually from 46.1 µM), without a hit: at the highest dose activity change, negative = inhibition, actives largely listed as inhibitors. actives 2.3% (n = 330,000). HEK293T ELG1-luciferase reporter, luminescence, 16 h; DNA damage induced by 5-fluorouridine; further: potency means the concentration at half of the fitted maximal effect; on the % scale 0 is the no-effect control and ±100 the full control effect; nearly all actives have a fitted effect of over 55% in size
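HEK293T cells expressing luciferase-tagged ELG1 (2,000/well) received 5-Fluorouridine plus compound or DMSO for 16 hr at 37 °C. Luciferase was read by ONE-Glo luminescence after 30 min at room temperature.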
Giardia kill: Small Molecules that selectively kill Giardia lamblia: qHTS; Giardia lamblia trophozoite viability; activity change, % at 7.66 µM, hits read low; actives 0.15% (n = 340,000); AID 540267, 2011; in the data active means activity change below about -80%; inconclusive means between about -30% and that limit;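 further: parasites exposed to compound for two days anaerobically before the ATP read; on the % scale 0 is the no-effect control and ±100 the full control effect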
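Viability, read as ATP luminescence: trophozoites at 100 cells/well, compound added, 48 hrs anaerobic at 37 deg C, then 15-30 min room-temperature development before reading.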
TRPV1 PAM: HTS Assay for Compounds that Act as Potentiators of the Vanilloid Receptor 1 | Transient receptor potential cation channel subfamily V member 1 (Homo sapiens), Q8NER1 | TRPV1-expressing cells, Fluo-8 calcium influx, capsaicin EC20 potentiation | potentiation, % at 8.33 µM | actives 0.02% (n = 320,000); in the data active means potentiation above about 80%; inconclusive means between about 30% and that limit; further: 0% is about no effect
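Cells expressing TRPV1 were dye-loaded with Fluo-8 and read kinetically: 10 s baseline, 3 min after compound (agonist portion), then 2 min after EC20 capsaicin (allosteric enhancer portion). Calcium-bound dye fluorescence at 480/520 nm.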
FUS yeast rescue: qHTS for Suppressors of FUS Proteinopathy: Primary screen using FUS-linked yeast assay. S. cerevisiae FUS-expressing, growth rescue, OD600, 24 h. Potency, µM (doses to about 76.6 µM), hits mostly activators. actives 0.24% (n = 390,000);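 further: potency means the concentration at half of the fitted maximal effect; plate controls were DMSO vehicle for no effect and reference control for full effect; nearly all actives have a fitted effect of over 55% in size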
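Quantitative HTS measuring growth restoration of FUS-toxic yeast. Galactose-induced cells (OD 0.005) were exposed 24hr at 30C to compounds at several concentrations, then absorbance at 600 nm was recorded.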
The depositor's hits bear a star; i = inactive; ? = inconclusive; · = not tested or not shown. Unless noted, the call rests on the fitted dose curve; in most records, active means well fitted curve in the direction sought with a large enough effect; inconclusive means small, poorly fitted or top-dose-only effect, or another doubt; inactive means no such curve, though single readings can be large; an effect the other way counts as inactive or inconclusive.

SMILES	TRPV1 ag	ELG1 repair inh	Giardia kill	TRPV1 PAM	FUS yeast rescue
COc1ccc(-c2n[nH]c3c2C(c2ccc(Cl)cc2Cl)NC3=O)cc1 (configuration not stated)	·	·	·	·	i
COc1ccc(/C(C)=N/OCC(=O)N=Nc2c(O)[nH]c3ccc(Br)cc23)cc1	0.2	?	-1.8	1.5	·
O=C(Nc1ccc(N2CCN(C(=O)c3ccc(Cl)cc3)CC2)cc1)c1ccc2c(c1)OCCO2	4.7	4.11µM*	3.8	9.0	i
CCOC(=O)N1CCN(C(=O)CSCC(=O)Nc2nc(-c3ccc(OC)cc3)cs2)CC1	-0.3	0.0%	-7.0	-2.3	i
CC(C)(C)c1ccc(NC(=O)N2CCCN(c3ccc([N+](=O)[O-])cn3)CC2)cc1	92.3*	?	6.1	-16.4	i
CCOC(=O)N1CCC(N2Cc3cccc(C(=O)NCc4ccc5c(c4)OCO5)c3C2=O)CC1	-0.8	23.1µM*	-10.8	8.5	i
CCOc1cc(-n2cnnn2)c(OCC)cc1NC(=O)c1cnccn1	1.4	5.8%	5.3	20.8	i
C=CCNCC(=O)Nc1sc2c(c1C(=O)Nc1ccc(OC)cc1OC)CCC2	7.4	20.6µM*	-13.7	0.9	i
COCCn1cnc2c(c1=O)c1nc3ccccc3nc1n2/N=C/c1ccco1	-0.3	-5.8%	3.6	7.3	i
Cc1ccc(S(=O)(=O)NCCNC(=O)c2cc(OCC(F)(F)F)ccc2OCC(F)(F)F)cc1	?	5.5%	2.0	-30.3	i
CCNC(=S)NNC(=O)c1cc(-c2cccc(OC)c2)nc2ccccc12	11.3	?	-17.5	-6.3	i
CCOC(=O)c1ccccc1NC(=O)N1CCC(CN2CCCCC2)CC1	·	·	·	·	i
COCC(=O)Nc1c(C(=O)Nc2ccc(C)cc2)oc2ccccc12	·	·	·	·	i
O=C(Nc1ccc(N2CCN(C(=O)c3ccccc3)CC2)c(Cl)c1)c1ccc(Br)o1	18.7	11.6µM*	5.0	5.3	?
Cc1ccc(NC(=O)c2ccccc2F)cc1S(=O)(=O)N1CCCCCC1	?	?	1.5	-3.1	i
COc1cc(/C=C2\SC(N)=NC2=O)ccc1O	-0.7	10.3µM*	9.0	0.0	i
CC(CNC(=O)C1CCN(C(=O)N2CCOc3ccc(Cl)cc32)CC1)c1ccccc1 (configuration not stated)	·	·	·	·	i
CCCN(CCC)C(=O)C1CCN(c2cc(C)nc3c(-c4ccc(OC)c(OC)c4)c(C)nn23)CC1	1.9	6.51µM*	-28.8	-3.3	i
CCc1cc2c(=O)c(-c3ccc4c(c3)OCCO4)c(C)oc2cc1OS(C)(=O)=O	2.0	23.1µM*	-21.3	-3.4	?
CC(=O)OCCn1c(C)[n+](CCOC(C)=O)c2cc(Cl)c(Cl)cc21	3.3	5.1%	9.1	4.6	i
N#Cc1ccc(OCc2nnc(SCC(=O)c3ccccc3)n2-c2ccccc2)cc1	5.1	14.6µM*	4.1	-4.9	i
COc1cccc(NC(=O)CSC2=Nc3ccccc3C3=NC(CC(=O)NCc4ccccc4OC)C(=O)N23)c1 (configuration not stated)	·	·	·	·	35.5µM*
COc1cccc(CN2CCN(CC(=O)Nc3ccccc3Cl)CC2)c1	9.7	13µM*	13.0	4.8	i
Cc1ccc(NC(=O)CSc2ccc(-c3ccccn3)nn2)c(C)c1	6.3	20.6µM*	-8.5	16.3	i
Cc1ccc(C)c(S(=O)(=O)Nc2ccc(O)c3ccccc23)c1	0.7	?	29.9	24.4	i
SMILES	TRPV1 ag	ELG1 repair inh	Giardia kill	TRPV1 PAM	FUS yeast rescue
CC(C)(C)C(=O)N1CCN(c2ccc(NC(=O)c3ccc([N+](=O)[O-])o3)cc2)CC1	-2.3	?	-81.1*	-0.5	i
CCc1ccccc1NNC(=O)c1cc(C)on1	0.5	3.4%	-6.6	20.8	i
CCNC(=S)NNC(=O)c1cc(-c2ccc(OCC)cc2)nc2ccccc12	-0.5	?	-81.1*	-13.6	i
O=C(O)c1cc(-c2cccs2)nn1-c1cccc(Cl)c1	-6.2	?	-13.5	-1.7	i
CCS(=O)(=O)c1ccc(O)c(NC(=O)Nc2ccc(C(C)(C)C)cc2)c1	12.9	14.6µM*	3.3	5.2	i
COc1ccc(C2=C(C)C(N3CCC(C(=O)Nc4ccccc4F)CC3)=NS2(=O)=O)cc1	·	·	·	·	i
CC1Cc2ccccc2N1C(=O)CN1CCC(n2nnc3cc(C(F)(F)F)ccc32)CC1 (configuration not stated)	-5.8	20.6µM*	-2.5	11.4	i
CC(C)NC(=O)Cn1c(=O)nc(-c2ccccc2)c2ccccc21	·	·	·	·	i
O=C(NNC1=C(C(=O)C(F)(F)F)CCC1)c1cccc(O)c1	24.9	-19.5%	9.2	-16.6	i
N#CC(C(=S)Nc1ccccc1)c1nc2ccccc2[nH]1 (configuration not stated)	7.3	13µM*	5.6	7.1	i
Cc1ccc(C(=O)N(CC(=O)Nc2sc(C)c(C)c2C(N)=O)C2CCCC2)cc1	1.8	?	-20.5	-3.7	i
Cc1nc2nc(C)c(CCC(=O)NCCc3ccccc3)c(C)n2n1	·	·	·	·	i
COCCNc1ccc(-c2nc(-c3cccc(C)c3)no2)cc1[N+](=O)[O-]	·	·	·	·	i
O=[N+]([O-])c1ccc(CN2CCN(c3ccccc3)CC2)o1	-0.1	-21.9%	-92.1*	25.4	i
Cc1ccc(CNC(=O)C2CCN(c3nc4ccccc4n(C)c3=O)CC2)cc1	·	·	·	·	i
CCOc1cc(N2CCOCC2)c(OCC)cc1NC(=O)c1ccc(OCc2c(C)noc2C)c(OC)c1	-4.4	5.8µM*	5.4	11.8	i
COc1cccc(C2C=C(c3ccccc3)Nc3c(C(=O)Nc4ccccc4)cnn32)c1OC (configuration not stated)	·	·	·	·	i
O=C(Cn1ncc2c3ccccc3n(Cc3ccccc3)c2c1=O)NCCCN1CCCCC1	·	·	·	·	i
CCOC(=O)c1cccc(NC(=O)CCn2nc(C)c3c(C)n(-c4ccccc4)nc3c2=O)c1	·	·	·	·	i
CCCCn1c(=O)[nH]c(=O)c2c1nc(Cn1ncc(Cl)c(Cl)c1=O)n2CCC	0.5	23.1µM*	7.7	?	i
CCOc1ccc(N=c2scc(-c3ccc(OC)cc3)n2CCO)cc1	-3.6	10.3µM*	11.6	-6.3	i
COc1ccc(/C=C/C(=O)NC(=S)NNC(=O)c2cc(OC)c(OC)c(OC)c2)cc1	8.7	7.3µM*	1.4	-5.7	i
